Assay: compounds binding Alexa647 anti-His antibody – biochemical, small-molecule microarray, 635 nm fluorescence, artefact control for SMM control protein annotation, primary screen (AID 1128);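 further: score merges feature fluorescence with signal-to-noise for each printed compound spot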
Details: higher = more signal

Compound | composite z-score
Cc1ccc(S[C@]2(C(=O)NC3CC3)CC(=O)N(Cc3cc(C(F)(F)F)cc(C(F)(F)F)c3)[C@@H]2c2ccc(CO)cc2)cc1 | 1.79
O=C/C=C/c1ccccc1Cl | -0.761
COC(=O)[C@@]1(Cc2ccccc2N=[N+]=[N-])N=C(c2ccc(OCCCO)cc2)O[C@H]1c1ccccc1CN=[N+]=[N-] | 1.65
COC(=O)C(CC#Cc1ccc2c(c1)[C@]1(C(=O)N2)[C@H](C(=O)N2CCCCCCC2)[C@H]2C(=O)O[C@H](c3ccccc3)[C@H](c3ccccc3)N2[C@@H]1c1ccc(O)cc1)C(=O)OC | -0.231
C=CCC(OC(C)=O)[C@@H]1[C@@H](N(Cc2cccc3ccccc23)C(=O)c2ccc(C)cc2)c2cc(OCCCO)ccc2N1C(=O)c1ccc(-c2ccccc2)cc1 (stereo not given in full) | -0.215
CCOC(=O)C[C@H]1[C@H](OC(=O)c2ccccc2-c2ccccc2)[C@@H](NC(=O)C2CCCCC2)c2cc(OCCCO)ccc2N1C(=O)c1ccccc1 | 0.198
CC(C)CNC(=O)[C@@]1(C)c2ccccc2C(=O)N(Cc2ccc(OC(F)(F)F)cc2)[C@H]1c1ccc(CO)cc1 | 0.206
C=CC[C@]1(C(=O)O)N=C(c2ccc(OCCCO)cc2)O[C@H]1c1ccccc1 | 0.254
O=C1OCC=C[C@H]2OC34C=CCN(Cc5ccccc5)C(=O)[C@H]3N(CCO)C(=O)[C@@H]4[C@@H]12 (stereo not given in full) | -0.29
CO[C@@H]1COC(=O)CC=C[C@@H](C)[C@H](OC)COC(=O)CC=C[C@H]1C | 0.0112
CO[C@H]1COC(=O)[C@@H](C)COC(=O)[C@H](Cc2ccccc2)NC(=O)CC=C[C@H]1C | -1.35
CN(C)c1ccc(C(O)C2C=CC3C(=O)NC(=O)C3N2Nc2ccc(Cl)cc2Cl)cc1 (stereo not given) | -0.129
COc1ccc([Si](C)(C)[C@H]2[C@H](CCO)O[C@@]3(C(=O)N(Cc4ccccc4)c4ccc(N5C(=O)c6cccc7cccc5c67)cc43)[C@@H]2C)cc1 | 1.38
CO[C@@H]1COC(=O)CC=C[C@H](C)COC(=O)[C@H](Cc2ccccc2)NC(=O)CC=C[C@H]1C | 0.236
CCOC(=O)C[C@H]1[C@H](OC(=O)Cc2ccc3c(c2)OCO3)[C@@H](NC(=O)CC(C)C)c2cc(OCCCO)ccc2N1C(=O)c1ccccc1 | -0.314
CO[C@@H]1COC(=O)[C@H](COCc2ccccc2)NC(=O)CC=C[C@@H](C)[C@H](OC)COC(=O)[C@H](COCc2ccccc2)NC(=O)CC=C[C@H]1C | -0.156
CC/C=C/C(=O)N(C[C@@H]1CCCO1)[C@@H]1CC(C(=O)NCCO)=C[C@H](Oc2c(I)cc(CO)cc2OC)[C@H]1O | 0.224
CCC1=C2CN(Cc3ccccc3Br)[C@@H]([C@@H](O)Cc3ccccc3)C2C=CCC1 (stereo not given in full) | 1.23

Compound | composite z-score
CC(=O)NCCCC[C@@H]1NC(=O)[C@@H]2C[C@H](C(=O)NCCCCCNC(=O)CS)[C@H](c3ccc(O)cc3)N2C1=O | 0.133
C=C(C)[C@@H]1CC=C(C(O)C2C=CC3C(=O)NC(=O)C3N2Nc2ccccn2)CC1 (stereo not given in full) | 2.31
CCCC=C(CCC)[C@@H](NC(=O)c1ccc(C(F)(F)F)cc1)c1ccccc1 | 0.81
CO[C@@H]1COC(=O)[C@H](C)NC(=O)CC=C[C@@H](C)[C@H](NS(=O)(=O)c2ccc(C)cc2)COC(=O)CC=C[C@@H]1C | 0.373
COC(=O)C1=C(C)N(Cc2ccccc2)c2c(C(=O)OC)c(C(=O)OC)c(C(=O)OC)c(=O)n2[C@@H]1c1ccccc1 | -0.0074
CO[C@H]1COC(=O)[C@@H](Cc2ccccc2)NC(=O)[C@@H](C)COC(=O)CC=C[C@@H]1C | -0.28
CC(C)NC(=O)[C@@]1(Cc2ccccc2I)c2ccccc2C(=O)N(C2CCCCC2)[C@H]1c1ccc(CO)cc1 | 2.52
COc1ccc([Si](C)(C)[C@H]2[C@H](CC(=O)N3Cc4ccccc4C[C@H]3CO)O[C@@]3(C(=O)N(Cc4cccc(N5CCOC5=O)c4)c4ccccc43)[C@@H]2C)cc1 | 1.42
O=C1NC(=O)C2C1C=CC(C(O)C=Cc1ccc([N+](=O)[O-])cc1)N2Nc1ccccn1 (stereo not given) | 2.75
CO[C@H]1COC(=O)CC=C[C@H](C)[C@@H](OC)COC(=O)CC=C[C@@H]1C | 0.245
COc1cc(Cc2cc3c(c(CCc4ccccc4)n2)[Si](C(C)C)(C(C)C)OC3)cc(OC)c1OC | 0.151
NC(=O)NCC#Cc1ccc2c(c1)[C@]1(C(=O)N2)[C@H](C(N)=O)[C@H]2C(=O)O[C@H](c3ccccc3)[C@H](c3ccccc3)N2[C@@H]1c1ccccc1OCCO | -0.22
COCCOC(=O)N1C(=O)[C@@]2(c3cc(C#CCNC(N)=O)ccc31)[C@H](C(=O)N1CCCCCCC1)[C@H]1C(=O)O[C@H](c3ccccc3)[C@H](c3ccccc3)N1[C@@H]2c1ccccc1OCCO | 0.455
C=CCC(OC(C)=O)[C@@H]1[C@@H](N(Cc2ccc(-c3ccccc3)cc2)C(=O)c2ccc(-c3ccccc3)cc2)c2cc(OCCCO)ccc2N1C(=O)Cc1ccc(OC)cc1 (stereo not given in full) | -0.347
C[C@H]1C2[C@H](Cc3ccccc3)NC(=O)[C@]23C(=O)N[C@H](Cc2ccccc2)C(=O)N[C@@H](Cc2ccccc2)C(=O)NC/C=C\C/C=C/C3[C@@H]2O[C@]12C (stereo not given in full) | 0.133
CCOC(=O)C1=C[C@@H](c2ccccc2)N(S(=O)(=O)c2ccc(C)cc2)[C@H]1c1ccc(F)cc1 | 0.986
CC(C)[Si](OCCCNS(=O)(=O)c1ccc(Br)cc1)(C(C)C)C(C)C | 0.479

— PubChem BioAssay
